According to PubChem BioAssay AID938 (National Center for Advancing Translational Sciences (NCATS), 2007):
Values joined by “and” are separate entries in the source; they are usually repeats but may differ in a detail not shown here. Identical values can stand only once. Screen size: about 73,000 compounds; about 1,800 (2.5%) were called active. Inconclusive results (about 13%) are left out. The sample holds actives, similar compounds and a random draw of the others, so the mix is not that of the screen. Values without a mark were called inactive. The call rests on the fitted dose curve; in most records, active means well fitted activation curve with a large enough effect; inconclusive means small, poorly fitted or top-dose-only effect; inactive means no such curve, though single readings can be large or run the other way.

Assay: qHTS Assay for Agonists of the Thyroid Stimulating Hormone Receptor: Activators of Intracellular cAMP Concentrations in Parental HEK 293; further: nearly all actives have a fitted effect of over 55% in size; on activation: % of control where 0% means no effect
Conditions: parental HEK293 CNG cAMP sensor, membrane potential fluorescence; series mostly up to 57.1 µM; activation: at the top concentration
Procedure, shortened: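 Parental HEK 293 cells stably expressing a cAMP-gated CNG channel were loaded with membrane potential dye containing 100 uM RO 20-1724 for 60 min. Compound added for 30 min; depolarization read as fluorescence intensity at 590 nm.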
Potency means the concentration at half of the fitted maximal effect.

| SMILES | activation | Potency |
| --- | --- | --- |
| CCOC(=O)C1CCN(C(=O)Cn2cc(C#N)c3ccccc32)CC1 | -2.07% | – |
| O=C(Cn1nnc(-c2ccccc2)n1)NCc1ccc2c(c1)OCO2 | 12.1% | – |
| CCCCCCCCCCCC(=O)O[C@H](CC(=O)O)C[N+](C)(C)C | 10.1% | – |
| Cc1ccc2c(c1)c1ncnc(N3CCc4ccccc4C3)c1n2C | – | 25.1 µM (active) |
| CCCNC(=O)OC[C@@H]1O[C@H](c2ccccc2)C=C[C@@H]1Oc1ccc(OC)cc1 | 1.38% [at 11.4 µM] | – |
| CC1CCN(C(=O)Cn2cc(C(=O)c3ccco3)c3ccccc32)CC1 | – | 20 µM (active) |
| COc1ccc2[nH]c(=O)c(CN(Cc3nnnn3CCc3ccccc3)CC3CCCO3)cc2c1 (configuration not stated) | 11.3% | – |
| CCOC(=O)c1nc(-c2ccc3c(c2)OCO3)[nH]c1C | 20.4% | – |
| CC12CCC(C(=O)N3CCN(c4ncccn4)CC3)(c3nc4ccccc4nc31)C2(C)C (configuration not stated) | 12.7% | – |
| COCCNC(=O)C(c1ccc(C)o1)N(Cc1cccs1)C(=O)c1snc(C(N)=O)c1N (configuration not stated) | -0.52% | – |
| O=C(Nc1ccccc1N1CCN(C(=O)c2ccccc2)CC1)c1ccc2c(c1)OCO2 | 6.57% | – |
| O=C(c1ccncc1)N1CCC2(CCCN(C(c3ccccc3)c3ccccc3)C2)CC1 | – | 10 µM (active) |
| O=C(c1ccco1)N1CCN(C(=O)C2c3ccccc3Oc3ccccc32)CC1 | 14.5% | – |
| Cc1ccc(-c2nnn(CC(=O)N(CCO)C(C(=O)NC(C)(C)C)c3ccncc3)n2)cc1 (configuration not stated) | 9.77% | – |
| C=CCn1c(COc2ccccc2)nnc1SCC(=O)NCC(=O)OCC | -0.938% | – |
| Cn1nnnc1SCC(=O)N1CCN(Cc2ccccc2)CC1 | -19.6% | – |
| O=C(Nc1cccc(F)c1)N1CCC2(CC1)CCN(S(=O)(=O)c1ccccc1)CC2 | -5.07% | – |
| O=C(CC1(O)C(=O)N(CN2CCOCC2)c2ccccc21)c1ccccc1 (configuration not stated) | 1.28% | – |
| CC(=O)Nc1nonc1-c1nc2ccccc2n1Cc1ccccn1 | 11.6% | – |
| Cc1ccc(C(=O)NC2CC(C)(C)NC(C)(C)C2)c(C)c1 | 0.884% | – |
| CC[C@@H]1Cc2cc(O)ccc2C2=C1c1ccc(O)cc1C[C@H]2CC | – | 6.31 µM (active) |
| CN(Cc1ccco1)c1ncncc1-c1ccoc1 | 11.1% | – |
| CC1CCN(Cc2nc3c(c(=O)n(C)c(=O)n3C)n2CCc2ccccc2)CC1 | – | 5.01 µM (active) |
| Cc1ccc(-c2nn(CC(C)(C)C)c3ncnc(N)c23)cc1 | -5.59% | – |
| CCCCn1c(SCC(=O)NCC2CCCO2)nc2ccc(N3CCOCC3)cc2c1=O (configuration not stated) | 2.7% | – |

| SMILES | activation | Potency |
| --- | --- | --- |
| C=CCOc1ccc(/C=N/n2cncn2)cc1OC | -4.54% | – |
| Cc1cccc2cc(CN(Cc3ccc4c(c3)OCO4)Cc3nnnn3C3CCCC3)c(=O)[nH]c12 | – | 31.6 µM (active) |
| COC(=O)[C@@]1(Cc2ccc(F)cc2)[C@@H]2[C@@H](CC(=O)[C@H]2CC(=O)C(=O)N2CCCC2)CN1C(=O)c1ccccc1 | 18.8% | – |
| COCCCNC(=O)CSc1nc2ccc(N3CCOCC3)cc2c(=O)n1CCc1ccccc1 | 3.65% | – |
| Oc1ccc2ccccc2c1C=NCc1c(O)ccc2ccccc12 | 1.97% [at 11.4 µM] | – |
| O=C(OCC(COC(=O)c1ccccc1)(COC(=O)c1ccccc1)COC(=O)c1ccccc1)c1ccccc1 | 20% | – |
| O=C(Nc1ccc(S(=O)(=O)N2CCCCC2)cc1)c1cnccn1 | -2.44% | – |
| CC(=O)Nc1ccc(N2CCOCC2)c(C(=O)Nc2cccc(C)c2)c1 | -0.0802% | – |
| COc1ccccc1Oc1ccc(S(=O)(=O)Nc2cccnc2)cc1 | 19.7% | – |
| O=c1c2ccccc2nnn1CSc1nc2sc3c(c2c(=O)n1CC1CCCO1)CCC3 (configuration not stated) | 24.9% | – |
| C[C@@H]1/C=C\CC(=O)OC[C@H]2O[C@@H](C=C[C@@H]2O)[C@H](C)/C=C\CC(=O)OC[C@H]2O[C@H]1C=C[C@@H]2O | -6.65% [at 11.4 µM] | – |
| O=C(CSc1nnc(-c2cccnc2)n1Cc1ccco1)c1ccc(Cl)cc1 | 19.9% | – |
| CC1CN(C(=O)c2ccc3c(c2)OCO3)OC(c2ccccc2)O1 (configuration not stated) | 8.54% | – |
| CCCn1c(C(O)c2cc(OC)ccc2OC)nc2ccccc21 (configuration not stated) | 17.2% | – |
| COc1ccc(CCNC(=O)CSc2nc(C)nc3c2oc2ccccc23)cc1OC | 0.977% | – |
| CCC(=O)c1cc2c(cc1NC(=O)c1cccs1)OCCO2 | -57.7% | – |
| Cc1ccc(Cn2c(C)nc3c(c2=O)c2nc4ccccc4nc2n3Cc2ccco2)cc1 | 2.46% | – |
| Cc1cc(NC(=O)Cn2nc(C(F)(F)F)c3c2CCCC3)no1 | -0.746% | – |
| CCC(C)(C)N=C(NC#N)Nc1cccnc1 | 0.273% | – |
| CCOC(=O)C1CCN(c2ncnc3c2oc2ccc(Br)cc23)CC1 | – | 25.1 µM (active) |
| Cc1c2c(nc3ccccc13)-c1cccc(=O)n1C2 | -3.79% | – |
| N#CCCN1CCN(S(=O)(=O)c2ccc(S(=O)(=O)NC3CC3)cc2)CC1 | 2.86% | – |
| Cc1nc2c(c(=O)n1Cc1ccco1)c1nc3ccccc3nc1n2Cc1ccccc1 | 27.8% | – |
| COC(=O)c1ccc(NCC(=O)c2ccccc2)cc1 | 7.18% | – |
| COC(=O)C1=C(C)N(Cc2ccccc2)C2=C3C(=O)N(c4ccccc4)C(=O)C3[C@@](O)(C(=O)OC)C(=O)N2C1c1ccccc1 (some centres not stated) | 9.18% [at 11.4 µM] and 2.67% [at 11.4 µM] | – |

| SMILES | activation | Potency |
| --- | --- | --- |
| NC(=O)COc1ccc2c3c(c(=O)oc2c1)CCCCC3 | -1.24% | – |
| N#Cc1nc(COc2ccc(Cl)cc2)oc1N1CCCC1 | – | 15.8 µM (active) |
| CC(Sc1nncn1C)C(=O)Nc1ccccc1-c1ccccc1 (configuration not stated) | 10.9% | – |
| CCCC(=O)N1c2ccc(-c3csc(N)n3)cc2CC1C (configuration not stated) | -11.7% | – |
| CCOc1ccc2nc(NCCNS(=O)(=O)c3ccccc3)c(C#N)cc2c1 | 26.9% | – |
| O=C(Nc1ccc(Oc2ccccc2)cc1)c1ccco1 | 9.26% | – |
| CC(C)c1ccc2c([Si](C)(C)C)c3c(nc2c1)-c1cccc(=O)n1C3 | 2.88% | – |
| c1ccc(-c2cc(-c3nnc4sc(-c5ccccn5)nn34)[nH]n2)cc1 | – | 25.1 µM (active) |
| Cn1c(/C(C#N)=C2/CCCCCN2)nc2ccccc21 | 8.85% | – |
| CC(C)N(CCNC(=O)c1ccc(-n2c(=O)c(=O)[nH]c3ccccc32)cc1)C(C)C | -3.64% | – |
| Cc1cc(/C=N/n2cnnc2)c(C)n1-c1ccc2ncccc2c1 | – | 3.98 µM (active) |
| Cn1nnc(NC(=O)CSc2ncn[nH]2)n1 | 1.91% | – |
| COc1ccc(-c2c3c(=O)n(C)c(=O)n(C)c3cn2NC(C)=O)cc1 | -1.58% | – |
| CC(C)(C)c1ccc(OC2C=CC(C#Cc3ccccc3)OC2CO)cc1 (configuration not stated) | 12.6% [at 11.4 µM] | – |
| Cc1cccc(OCc2nnc(SCc3nc4cc(C(F)(F)F)ccc4c(=O)[nH]3)o2)c1 | 2.42% | – |
| CCC(c1nnnn1Cc1ccco1)N(Cc1cc2cc(OC)ccc2[nH]c1=O)C1CCCCC1 (configuration not stated) | – | 10 µM (active) |
| COC(=O)[C@@]1(Cc2ccc(F)cc2)[C@H]2c3cc(C(=O)N(C)C)n(CCc4c[nH]c5ccc(OC)cc45)c3C[C@H]2CN1C(=O)c1ccccc1 | 3.36% | – |
| Cc1ccc(OCc2nc(C#N)c(N3CCCC3)o2)cc1 | – | 20 µM (active) |
| CCC(=O)Oc1cccc(C(=O)Nc2ccc(-c3nnc(-c4ccco4)o3)cc2)c1 | 1.31% | – |
| COc1ccc(C2C(C#N)=C(N)Oc3n[nH]c(C)c32)cc1CN1CCN(c2ccc(F)cc2)CC1 (configuration not stated) | -7.97% | – |
| N#CC1=C(SCc2ccccc2)NC(=O)C(C#N)C12CCCC2 (configuration not stated) | – | 31.6 µM (active) |
| CCOc1ccc(C(CC(=O)O)NC(=O)COc2ccccc2)cc1 (configuration not stated) | 22.8% | – |
| CCOC(=O)[C@]1(C(/C=C/c2ccco2)NC(=O)OC)CCCC1=O (some centres not stated) | 0.322% [at 11.4 µM] | – |
| Cc1cc2c(cc1C)NC1=C(N2)O[C@H](c2c[nH]c3ccc(COc4ccccc4)cc23)C1=O | 3.07% [at 11.4 µM] | – |
| N#CC1=C(N)OC2=C(C(=O)CCC2)C1C1CC=CCC1 (configuration not stated) | 9.36% | – |

| SMILES | activation | Potency |
| --- | --- | --- |
| Cc1cc(/C=N/n2cnnc2)c(C)n1-c1cccc(C(=O)O)c1 | 7.1% | – |
| Cc1nnc(N(Cc2ccco2)C(=O)c2ccno2)s1 | 3.12% | – |
| C[C@@H](c1ccccc1)N1C(=O)[C@H]2[C@H]3[C@H](O)[C@H](O)C/C(=N/OC[C@@H](O)COCc4ccco4)[C@@H]3CC[C@@H]2C1=O | 5.7% [at 11.4 µM] | – |
| COc1ccc(CCNC(=O)c2cc3sccc3n2C)cc1OC | 14.3% | – |
| c1ccc(-c2oc3ncnc(N4CCOCC4)c3c2-c2ccccc2)cc1 | – | 15.8 µM (active) |
| O=C(CC1CCCCC1)Nc1c2c(nn1-c1ccc(F)cc1)CS(=O)(=O)C2 | – | 15.8 µM (active) |
| CN(C(=O)c1ccccn1)c1nnc(-c2ccccn2)s1 | -4.34% | – |
| CC(C)(C)NC(=O)C(c1ccco1)N(Cc1ccc2c(c1)OCO2)C(=O)Cn1nnc2ccccc21 (configuration not stated) | – | 15.8 µM (active) |
| COc1ccc(CCN(Cc2cc3cccc(C)c3[nH]c2=O)C(=O)N2CCCC2)cc1OC | 4.44% | – |
| CC(=O)N1CCC2(CCCN(c3ncccn3)C2)CC1 | 5.39% | – |
| Cc1noc(C)c1-c1nc(Nc2ccccc2)c2ccccc2n1 | -3.31% | – |
| O=C(Nc1ccc2c(c1)OCCO2)c1ccncc1 | 9.97% | – |
| CCOc1cc(/C=N/O)cc(Br)c1OC | 15% [at 11.4 µM] | – |
| Cn1c(=O)n2n(c1=O)[C@H]1[C@H](O)[C@H]3O[C@H]3C(=O)[C@H]1CC2 | 0.42% [at 11.4 µM] | – |
| O=S(=O)(NCC1CCCO1)c1ccc2ccccc2c1 (configuration not stated) | 28.1% | – |
| COc1ccc(C)c(Cn2c(-c3nonc3N)nc3ccccc32)c1 | – | 25.1 µM (active) |
| COCn1c(COc2ccccc2)nc2ccccc21 | 25.1% [at 11.4 µM] | – |
| COc1ccc(CNc2ncncc2-c2ccccc2OC)c(OC)c1 | – | 25.1 µM (active) |
| Cc1ccc(C(=O)CSc2nnc(Cn3nnc4ccccc43)n2C)cc1 | 1.67% | – |
| Cc1ccc(C(=O)CSc2nc3ccccc3c(=O)n2N)o1 | 13.4% | – |
| CC(C)C(c1nnnn1C1CCCC1)N1CCN(c2ccccc2F)CC1 (configuration not stated) | – | 15.8 µM (active) |
| Cn1c(CNc2nc(-c3ccccc3)cs2)nnc1SCC(=O)c1ccccc1 | 5.27% | – |
